The record followed here is PubChem BioAssay (NCATS).

Each structure is given as a SMILES string. Results filed as inconclusive are left out. The source made the active and inactive calls. Calls come from the whole dose curve; as a rule, active = well fitted inhibition curve with a large enough effect; inconclusive = small, poorly fitted or top-dose-only effect; inactive = flat fitted curve, though single readings scatter.
Potency is the fitted concentration of half-maximal effect.

In the test the test system is CP211. Put plainly: qHTS profiling for inhibitors of Plasmodium falciparum proliferation (AID 504749).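 For activity, negative = inhibition: 0% = DMSO vehicle and full inhibition = artemisinin control.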 Note: nearly all actives have a fitted effect of over 60% in size. The settings on record: P. falciparum in erythrocytes, SYBR Green DNA, 72 h; series mostly up to 28.7 µM; activity, negative = inhibition: at the top concentration. The gist of the method:
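SYBR Green fluorescence of parasite DNA, read after lysis and overnight dark incubation, measured growth over 72 h in erythrocyte culture at 0.3% parasitemia and 2.5% hematocrit. Data normalised to DMSO and 0.29 uM artemisinin, with plate-drift correction.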
As to `CCCN(CCc1cccs1)[C@H]1CCc2c(O)cccc2C1`, the Potency was 10.7 µM (active). Regarding `CN1CCN(C2=Nc3ccccc3Sc3ccc(Cl)cc32)CC1`, the “activity, negative = inhibition” value was -18.5% (inactive). Still for that read-out and setting: the same measure for `CC1=C(C(=O)O)N2C(=O)[C@@H](NC(=O)[C@H](N)c3ccccc3)[C@H]2SC1`: -3.13% (inactive).

As to `COc1ccc(C(=O)c2ccccc2O)c(O)c1`, the “activity, negative = inhibition” value was 4.94% [at 12.8 µM] (inactive). Same read-out and setting: to `COc1cc(N)c(Cl)cc1C(=O)NC1CCN(Cc2ccccc2)CC1` belongs -22% [at 12.8 µM] (inactive); to `Cc1cc(CC(=O)O)c(C)n1-c1ccc(Cl)cc1`, -11% (inactive); to `CN(C)CCOC(c1ccc(Cl)cc1)c1ccccn1` (stereo not given), -19.6% (inactive).

For the molecule `O=C(NC1CCN(CCc2c[nH]c3ccccc23)CC1)c1ccccc1`, the “activity, negative = inhibition” value is -16.5% (inactive). For `CC(C)(C)CC(C)(C)c1ccc(O)c(-n2nc3ccccc3n2)c1`, the “activity, negative = inhibition” value was -3.7% (inactive). Same read-out and setting: to `O=[N+]([O-])c1cccc(S(=O)(=O)NCCNS(=O)(=O)c2cccc([N+](=O)[O-])c2)c1` belongs -21.8% (inactive).

Take `C[N+]1(C)CCC(=C(c2ccccc2)c2ccccc2)CC1`: the “activity, negative = inhibition” value is -22% [at 12.8 µM] (inactive). As to `Oc1c(Cl)cc(Cl)c(Cl)c1Cc1c(O)c(Cl)cc(Cl)c1Cl`, the Potency is 12 µM (active). In the case of `CCNC(=O)/C=C/c1cccc(Br)c1`, the “activity, negative = inhibition” value is -14.7% (inactive). Turning to `CCCCCCCCCCCCOCCOCCOCCOCCOCCOCCOCCOCCOCCO`, the “activity, negative = inhibition” value is -9.82% (inactive). Consider `Cn1c(=O)c2[nH]c(Br)nc2n(C)c1=O`, for which the “activity, negative = inhibition” value was 0.338% (inactive). `CO[C@]12C[C@@H](COC(=O)c3cncc(Br)c3)CN(C)[C@@H]1Cc1cn(C)c3cccc2c13`: the “activity, negative = inhibition” value was -14.7% (inactive). Consider `Cc1ccc2c(Br)cc(Br)c(O)c2n1`, for which the Potency was 15.1 µM (active).

Turning to `Cc1cc2c(OCC(CNC(C)(C)C)OC(=O)c3ccccc3)cccc2[nH]1` (stereo not given), the “activity, negative = inhibition” value was -10.7% (inactive). As for `Oc1ccc(Cl)cc1Cc1cc(Cl)ccc1O`, the “activity, negative = inhibition” value was -11.9% (inactive).

As to `CN1CCC[C@@H]1CCO[C@](C)(c1ccccc1)c1ccc(Cl)cc1`, the “activity, negative = inhibition” value is -17.9% (inactive).
